OPRM1-OPRD1 inv – mu-delta opioid heterodimer inverse agonism | P35372+P41143 | inhibition, % at 9.3 µM | 340,000 compounds, 0.21% hits | cell-based MOR-DOR heterodimer luminescence; in the data active means inhibition above about 22%, passing the limit was not always enough;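 further: 0% = cells with DMSO and 100% = wells without cells with DMSO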
Yeast superoxide – lowers age-related superoxide in aged yeast cells; S. cerevisiae aged cells, superoxide DHE fluorescence; hits give low values; superoxide response (% of plate mean), % at 10 µM; 330,000 compounds, 0.18% hits; AID 2690;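 active means superoxide response under a set limit, about three screen SD below normal, cut at about 65% in these data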;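 further: yeast aged for seven days with compound at 30 °C before DHE staining; 100% = average MFI of all compound-treated wells on the plate with controls excluded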
PvdQ inh – blocks Pseudomonas aeruginosa PvdQ acylase activity; purified PvdQ acylase, fluorescence plate reader; inhibition, % at 10 µM; 340,000 compounds, 0.063% hits; in the data active means inhibition above about 30%, passing the limit was not always enough;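 further: 0% = vehicle neutral wells and 100% = reference inhibitor wells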
HTR5A inv ag – inverse agonist of human HTR5A in OPRM1-OPRD1 counter-screen. HTR5A cell line, luminescence, inverse agonism. inhibition, % at 9.3 µM. 340,000 compounds, 0.083% hits. P47898; in the data active means inhibition mostly above about 23%, no sharp cut-off; inactive means mostly below about 18%;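 further: 0% = cells with DMSO and 100% = no-cell wells with DMSO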
Target sequence (P47898 whole entry, looked up): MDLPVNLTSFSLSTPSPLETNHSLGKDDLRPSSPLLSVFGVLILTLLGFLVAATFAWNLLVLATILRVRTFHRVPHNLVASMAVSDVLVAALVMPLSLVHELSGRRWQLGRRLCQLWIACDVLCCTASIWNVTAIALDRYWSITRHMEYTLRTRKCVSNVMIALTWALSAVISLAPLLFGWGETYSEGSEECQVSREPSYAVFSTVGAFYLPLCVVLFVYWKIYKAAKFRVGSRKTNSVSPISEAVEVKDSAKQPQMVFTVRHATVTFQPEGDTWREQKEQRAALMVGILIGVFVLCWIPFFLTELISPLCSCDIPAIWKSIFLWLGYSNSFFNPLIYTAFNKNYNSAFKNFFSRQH
OPRM1-OPRD1 ag – OPRM1-OPRD1 heterodimerization agonism. P35372+P41143. cells, luminescence. activation, % at 9.3 µM. 340,000 compounds, 0.3% hits; in the data active means activation above about 18%;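 further: 0% = vehicle-treated cells and 100% = reference agonist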
HTR5A ag ctr – HTR5A agonism, opioid heterodimer counter-screen; P47898; HTR5A agonist assay, luminescence, cell-based; activation, % at 9.3 µM; 340,000 compounds, 0.61% hits; AID 504692; in the data active means activation mostly above about 9.5%, no sharp cut-off; inactive means mostly below about 7.6%;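 further: 0% = cells with vehicle only and 100% = reference agonist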
CR mimetic CP – yeast aging superoxide inhibition, cherry pick confirmation | shares compounds with Yeast superoxide | S. cerevisiae aging, superoxide DHE fluorescence; hits give low values | superoxide response (% of plate), % at 10 µM | 850 compounds, 1% hits | AID 434994;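 active means superoxide signal below 65% of the plate average of sample wells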;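 further: cells aged with compound for 7 days at 30 degrees C before staining; 100% equals mean DHE fluorescence of all compound wells on the plate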
DHE counter – counter-screen for compounds affecting DHE oxidation and fluorescence in yeast | S. cerevisiae BY4741, flow cytometry; hits give low values | AID 435000 | fluorescence response, % at 10 µM | shares compounds with Yeast superoxide | 850 tested, under 10 active;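 active means fluorescence response below 15%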;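 further: percent of the mean fluorescence averaged over all compound wells on the plate; lower means stronger quenching of DHE signal or ROS scavenging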
* hit, by the source's call; . = no result given. Rows were chosen to be rich in hits. Some 1.3% of all compounds tested hit in one or more screens of this group.

SMILES	OPRM1-OPRD1 inv	Yeast superoxide	PvdQ inh	HTR5A inv ag	OPRM1-OPRD1 ag	HTR5A ag ctr	others
c1cc2c(cc1CN1CCN(C3CCCCCC3)CC1)OCO2	16.6	43.7*	-6.6	-6.9	-3.5	1.9	CR mimetic CP=95.0;DHE counter=92.9
O=C(Nc1cccc(Cl)c1)Nc1ccc2nccnc2c1	-14.1	59.7*	-8.3	-25.4	3.0	7.2	CR mimetic CP=85.9;DHE counter=93.6
O=C1CC(NS(=O)(=O)c2cccs2)CN1c1cccc(F)c1 (stereo unspecified)	17.4	88.7	-2.7	11.8	-3.6	-2.9
O=C(COn1nnc2ccc(C(F)(F)F)cc21)Nc1nnc(-c2ccccc2)o1	16.8	60.2*	-15.9	-28.2	-4.0	2.6	CR mimetic CP=97.6;DHE counter=110.9
COC(=O)c1ccccc1NC(=O)CN1CCN(c2ccccn2)CC1	2.9	105.3	-2.4	14.7	-0.5	-5.3	CR mimetic CP=98.8;DHE counter=92.8
CCCn1c(CCC(=O)O)nc2cc(S(N)(=O)=O)ccc21	13.1	112.7	-3.5	16.3	-2.6	6.2
O=C(CN1CCN(c2ccccn2)CC1)Nc1ccc(OC(F)(F)F)cc1	11.0	109.5	21.0	-3.4	-2.3	1.0	CR mimetic CP=94.2;DHE counter=111.4
COc1ccc(Oc2ncc(CN3CCN(c4ccccc4)CC3)s2)cc1	-46.6	98.4	-7.0	-37.7	8.3	10.5*
O=C(Nc1ccc(Cl)c(C(F)(F)F)c1)[C@@H]1CC=C[C@@H]2CCN(Cc3ccc(Cl)c(Cl)c3)C(=O)[C@@H]21	-1.6	.	7.6	-25.2	0.3	9.4
COc1ccc(C(=O)CN2C(=O)c3ccccc3C2=O)c(OC)c1	7.3	62.6*	8.1	1.4	-1.3	-0.4	CR mimetic CP=117.6;DHE counter=117.4
CN(C(=O)COC(=O)C12CC3CC(CC(Cl)(C3)C1)C2)c1ccccc1	-23.1	107.6	-9.5	-40.2	4.4	11.2*
CC(C)CCC(CCNCc1ccccn1)c1ccc(Cl)cc1 (stereo unspecified)	-14.8	48.0*	-15.1	-3.1	3.2	0.9	CR mimetic CP=106.6;DHE counter=108.9
CC(c1ccccc1)n1cc(C(=O)NCC2COc3ccccc3O2)nn1 (stereo unspecified)	-3.7	94.1	12.7	-36.5	0.7	12.2*
COc1cc(NC(=O)CN2CCN(c3ccccn3)CC2)cc(OC)c1OC	13.0	100.2	4.6	12.7	-2.3	-5.2	CR mimetic CP=99.5;DHE counter=93.5
CCCCC(=O)Nc1ccc(Br)cc1C(=O)O	3.8	94.3	-16.9	4.2	-0.7	2.5
Cc1nn(CCC(=O)NNC(=S)Nc2ccc([N+](=O)[O-])cc2)c(C)c1[N+](=O)[O-]	24.1	112.9	1.3	7.9	-4.5	0.0
O=C(Cn1ccc2cc(S(=O)(=O)N3CCCC3)ccc21)NCCc1ccccc1	2.0	90.7	6.4	-7.6	-0.4	1.9
CC(C)[C@H](NC(=O)c1ccccc1)C(=O)OCC(=O)Nc1ccc(S(=O)(=O)N2CCOCC2)cc1	17.3	90.8	6.1	-11.3	-3.6	2.9
CN1C(=O)C(O)(CC(=O)/C=C/c2ccco2)c2ccccc21 (stereo unspecified)	8.2	100.8	4.7	-25.7	-1.6	9.6*
Cc1ccc(/C=N/NC(=O)CSc2nnc(-c3ccc(Cl)cc3)n2-c2ccccc2)o1	-89.9	106.5	-7.4	-49.5	17.3	13.5*
CCOC(=O)c1c(NC(=O)CSc2nnnn2-c2ccccc2)sc2c1CC(C)(C)NC2(C)C	2.0	62.1*	13.4	5.3	-0.3	-1.4	CR mimetic CP=106.4;DHE counter=105.9
Nc1ccc2nn(-c3ccccc3)nc2c1	-51.5	.	5.0	-31.1	10.2	11.5*
N#Cc1ccccc1NC(=O)CN1CCN(c2ccccn2)CC1	14.0	98.3	-13.7	6.8	-3.0	-1.9	CR mimetic CP=109.1;DHE counter=100.4
NNC(=O)CCn1c2ccccc2c2ccccc21	-9.8	107.6	-6.4	30.3	1.9	-0.7	CR mimetic CP=96.8;DHE counter=106.0
Cc1ccc(C)c(C(=O)COC(=O)c2ccc(C)c(S(=O)(=O)N3CCOCC3)c2)c1	-5.2	112.7	-4.6	-11.0	1.0	3.0
SMILES	OPRM1-OPRD1 inv	Yeast superoxide	PvdQ inh	HTR5A inv ag	OPRM1-OPRD1 ag	HTR5A ag ctr	others
CN(c1ccccc1)S(=O)(=O)c1ccc(NC(=O)c2nc(S(C)(=O)=O)ncc2Cl)cc1	31.3	62.4*	-29.5	18.6	-6.2	-5.0	CR mimetic CP=100.6;DHE counter=94.7
O=C(O)c1cccc(Oc2ccc(C(=O)O)c([N+](=O)[O-])c2)c1	5.3	.	-7.8	17.2	-1.0	-4.8
O=C(CNCc1cccnc1)Nc1cc(C(F)(F)F)ccc1N1CCOCC1	6.4	92.5	-21.9	-1.9	-1.2	-1.9
Cc1ccc(NC(=O)CN2CCN(c3ccccn3)CC2)c(Cl)c1	2.9	81.6	-10.4	-3.1	-0.5	-4.1	CR mimetic CP=113.7;DHE counter=130.3
Cc1ccc2cc(NC(=O)Cc3ccccc3)ccc2n1	.	63.1*	-9.6	.	.	.	CR mimetic CP=104.1;DHE counter=103.7
COc1ccc(S(=O)(=O)Nc2cccc(Cl)c2)cc1OC	-2.8	104.2	-6.1	7.6	0.6	0.8	CR mimetic CP=100.8;DHE counter=106.2
CC(C)(C)N(Cc1ccccc1)C(=O)COC(=O)c1ccc2ccccc2n1	-1.3	99.8	-8.4	19.6	0.3	-5.0
COc1ccc(S(=O)(=O)N2CCC3(CC2)CC(=O)c2ccccc2O3)cc1C	19.6	65.3*	-7.5	-0.5	-3.6	0.2	CR mimetic CP=100.1;DHE counter=96.1
C#CCOCCOCCOCCNc1nc(N2CCN(C(=O)Cn3cc(CC(C)O)nn3)CC2)nc(N2CCN(C(=O)[C@H](C)n3cc(CCC(=O)O)nn3)CC2)n1 (stereo partly specified)	13.3	.	-15.9	-2.2	-2.4	0.9
O=C(CCC(=O)OCC(=O)c1ccc([N+](=O)[O-])cc1)Nc1ccccc1Cl	23.9	99.3	-11.8	-17.3	-4.5	0.2
O=c1c2sc(-c3ccccc3)cc2nc2n1CCC2	14.9	47.6*	-8.7	-7.1	-2.9	1.8	CR mimetic CP=82.9;DHE counter=106.5
CC(=O)Nc1ccc(NC(=O)CN2CCN(c3ccccn3)CC2)cc1	16.6	53.5*	-13.6	0.2	-3.5	-0.1	CR mimetic CP=100.6;DHE counter=94.1
COc1ccc(NC(=O)N(C)C[C@H]2Oc3ccc(NC(=O)Cc4ccccc4)cc3CC(=O)N([C@H](C)CO)C[C@H]2C)cc1	11.4	102.8	-9.6	14.6	-2.5	2.2
C#Cc1cccc(-n2nnc(C(=O)OC)c2-c2ccccc2)c1	3.6	51.6*	-9.4	2.9	-0.8	-0.8	CR mimetic CP=96.1;DHE counter=93.5
COCC(C)Nc1ncnc2c1cnn2-c1ccc(Cl)cc1 (stereo unspecified)	-4.4	106.8	-24.6	-16.7	1.1	4.4	CR mimetic CP=89.3;DHE counter=92.7
N#Cc1ccccc1NC(=O)CSC1=Nc2ccccc2C2CC=NN12 (stereo unspecified)	13.7	92.8	-11.0	-24.0	-2.5	8.7
Cc1c(C(=O)OCC(=O)Nc2ccc(S(N)(=O)=O)cc2)oc2c1ccc1ccccc12	-48.4	98.6	-14.8	-20.7	10.0	11.7*
Cc1cc(NC(=O)CNCC(c2ccccc2)N(C)C)c([N+](=O)[O-])cc1C (stereo unspecified)	2.7	42.9*	-10.6	-4.2	-0.6	1.2	CR mimetic CP=91.1;DHE counter=94.1
